TDP1 cell CPT = DT40-hTDP1 cell growth loss with CPT; chicken DT40 Tdp1-/-;hTDP1 cells + 20 nM CPT, ATP luminescence, 48 h; Potency, µM (doses to about 46.2 µM), inactives show at the highest dose activity change, negative = growth inhibition, usual class: inhibitors; actives 12% (n = 420,000); AID 686979; note: % is set by controls: 0 for no effect and ±100 for the full control effect; nearly all actives have a fitted effect of over 55% in size
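Chicken DT40 Tdp1-/- cells complemented with human TDP1, 400 cells/well, exposed to compounds plus 20 nM camptothecin for at least 48 h at 37 C; viability read as ATP content by CellTiter-Glo luminescence.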
TDP1 inh = inhibitors of human tyrosyl-DNA phosphodiesterase TDP1. Q9NUW8. recombinant TDP1, AlphaScreen DNA substrate cleavage. Potency, µM (doses to about 130 µM), inactives show top-dose activity change, negative = inhibition, actives largely listed as inhibitors. actives 0.28% (n = 350,000); note: % is set by controls: 0 for no effect and ±100 for the full control effect; nearly all actives have a fitted effect of over 40% in size
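Tdp1 1 nM final; 15 min RT w/ cpd; substrate 15 nM, 5 min; beads 10 ug/ml, 10 min; AlphaScreen read. Neg ctrl: no enzyme.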
TDP1 cell noCPT = qHTS for Inhibitors of human tyrosyl-DNA phosphodiesterase 1 (TDP1): qHTS in cells in absence of CPT; DT40 Tdp1-/- hTDP1 cells, no CPT, ATP luminescence, 48 h; Potency, µM (highest dose often 46.2 µM), inactives show at the highest dose activity change, negative = growth inhibition, usual class: inhibitors; actives 15% (n = 420,000); AID 686978, 2013; note: % is set by controls: 0 for no effect and ±100 for the full control effect; nearly all actives have a fitted effect of over 55% in size
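Readout: luminescence from CellTiter-Glo after 30 min in the dark at RT. Cells: DT40 Tdp1-/- with stable hTDP1, 400/well. Exposure: compounds alone, ≥48 hr, 37 °C.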
ClpP mod = qHTS Assay for Activators of ClpP; ATP-dependent Clp protease proteolytic subunit (Bacillus subtilis (strain 168)), P80244; purified B. subtilis ClpP, FRET peptide cleavage, 20 min; Potency, µM (titrated, usually from 57.5 µM), for the others: at the top dose activity change, negative = active; actives 1.9% (n = 340,000); AID 651965, 2013; active = well fitted falling curve with a large enough effect; inconclusive = small, poorly fitted or top-dose-only effect; inactive = no such curve, though single readings can be large or run the other way; note: the source files actives as falling curves though it sought activators and does not explain the sign; nearly all actives have a fitted effect of over 65% in size
Target sequence (P80244 whole entry, looked up): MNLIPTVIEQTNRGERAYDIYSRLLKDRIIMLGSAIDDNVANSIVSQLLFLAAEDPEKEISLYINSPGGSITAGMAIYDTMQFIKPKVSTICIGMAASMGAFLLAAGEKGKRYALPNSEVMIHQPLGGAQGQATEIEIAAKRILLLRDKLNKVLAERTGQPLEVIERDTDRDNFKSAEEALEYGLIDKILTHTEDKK
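Purified B. subtilis ClpP, 10 microg/mL final in Tris/HCl pH8 with KCl, BSA, glycerol and Tween-20, cleaved an Abz/nitrotyrosine-quenched decapeptide. Fluorescence (ex 320, em 430) was read at 0 and 20 min at room temperature. Delta was normalized to 5.8 microM ADEP and DMSO/no-enzyme controls.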
The depositor's hits bear a star; ? = inconclusive; nt = no result shown; [ ] = dose if it differs, or a comment. Shown are actives, neighbours in structure and some others; about 17% of the full set was active somewhere. Unless noted, calls come from the whole dose curve; as a rule, active = well fitted curve in the direction sought with a large enough effect; inconclusive = small, poorly fitted or top-dose-only effect, or another doubt; inactive = no such curve, though single readings can be large; an effect the other way counts as inactive or inconclusive. Potency is the fitted concentration of half-maximal effect.

SMILES	TDP1 cell CPT	TDP1 inh	TDP1 cell noCPT	ClpP mod
CCOc1ccccc1C(=O)NC1CC2CCCC(C1)N2Cc1ccc(C)cc1 (stereo not given)	?	3%	21µM*	1%
NC(Cc1ccc(C(F)(F)F)cc1)c1csc(NC(=O)Nc2ccccc2Cl)n1 (stereo not given)	?	nt	21µM*	-2%
COc1cc2[nH]c(=O)n3nc(-c4ccccc4)nc3c2cc1OC	23µM*	0%	21µM*	?
COCCCNC(=O)C[C@@H]1C[C@@]2(C(=O)OC)CC(C)(C)CC=C2N(Cc2ccc3c(c2)OCO3)C1=O	13%	nt	?	0%
O=C(COc1ccc(C(=O)c2ccc(F)cc2)cc1)NCc1ccc(F)cc1	3.3µM*	-8%	4.6µM*	0%
CC(C)(C)NC(=O)Cn1c(=O)n(CC(=O)NC(C)(C)C)c2ccccc21	7%	2%	?	nt
O=C(Nc1ccc(-c2cn3cccnc3n2)cc1)c1cc(Br)ccc1Cl	?	1%	?	?
O=c1cc(N2CCOCC2)oc2c(-c3ccccc3)cccc12	8.2µM*	10%[56.1 µM]	7.3µM*	nt
CCc1ccc(N=C2NC(=O)/C(=C/c3cc(OC)c(O)c(OC)c3)S2)cc1	?	nt	26µM*	2%
O=[N+]([O-])c1ccc(N2CCN(C(=S)Nc3ccccc3)CC2)cc1	-20%	8%	?	nt
Cc1ccc2nc(-c3ccc(Cl)c(NC(=O)COc4ccc(C(C)C)cc4)c3)oc2c1	-1%	2%	-8%	-19%
COc1ccc(Cl)cc1-n1nnc(-c2nc(-c3ccc4c(c3)OCO4)no2)c1C	1%	0%	-8%	-3%
CCCOC(=O)c1ccc(NC(=O)Cc2csc(C)n2)cc1	-37%	2%	?	1%
CC(C)C(=O)NC(Nc1cccc2cccnc12)C(Cl)(Cl)Cl (stereo not given)	15µM*	6%	13µM*	0%
Cc1cccc(N2CCN(C(=O)c3cn(C)c(=O)c4c3c3ccccc3n4C)CC2)c1C	22µM*	2%	22µM*	?
CCc1ccc(C2CC(=O)Nc3c2c(C)nn3-c2nc(C)cc(C)n2)cc1 (stereo not given)	21µM*	1%	21µM*	-3%
c1ccc(-c2nc3nc4ccccc4nc3n2Cc2ccco2)cc1	?	-5%	22µM*	-24%
COc1cc(C(=O)Oc2c(OC)cc(C(=S)N3CCOCC3)cc2OC)cc(OC)c1OC	-2%	nt	0%	-1%
Cc1cc(C)cc(N2CC(c3nc(-c4ccccc4C)no3)CC2=O)c1 (stereo not given)	?	-3%	?	-2%
COc1ccc(Cn2c(CO)cnc2SCc2ccccc2C)cc1	?	7%	?	-1%
O=C(O)c1ccc(N2CCCS2(=O)=O)cc1	23%	2%	-7%	nt
CC(O)[C@@H]1NC(=O)[C@H](CCCN)NC(=O)[C@@H](Cc2c[nH]c3ccccc23)NC(=O)[C@H](Cc2ccc(O)cc2)NC(=O)[C@@H](NC(=O)[C@H](N)Cc2ccccc2)CSSC(C)(C)C(C(=O)N[C@H](C(N)=O)[C@@H](C)O)NC1=O (stereo not given in full)	nt	9%	nt	nt
CCCNc1ccc(C(=O)OCC)cc1[N+](=O)[O-]	-9%	5%	-23%	-13%
CCCCCNC(=O)C(c1cc2ccccc2o1)n1c(=O)c(-c2ccco2)nc2ccccc21 (stereo not given)	?	nt	16µM*	-25%
